Holding throughout (assay): cell viability relative to vehicle control; higher = less cytotoxic
Common to all, as to details: 10 µM

For one assay, the system named is K562. Summed up:
(§1)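 CRISPR-edited mutant clones and isogenic wild-type clones from four leukaemia lines were screened against Selleck bioactive, kinase and epigenetic probe libraries, with identity-inconsistent compounds excluded. Each compound was acoustically dispensed at a single 10 µM dose into 384-well plates holding 2000 cells in 50 µL medium per well. After 48 h the supernatant was removed and CellTiter-Glo luminescence was read. Viability was expressed as percent of the on-plate vehicle control and analysed in Genedata Screener.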

In the next assay the test system is MARIMO. Summed up: as §1
Another assay relates to MOLM14. In short, it runs like this:
as §1

For the next assay, the system named is OCI-AML2. In short, it runs like this: as §1

The structures appear in SMILES notation. Where “and” joins values, the source holds several entries; their conditions need not be identical. Equal values may be shown once.

On to `O=NO` [Sodium Nitrite], for which the cell viability was 107% and 104% with K562 (SRSF2 genotype: SRSF2 P95H/wt); 95.9% with K562 (SRSF2 genotype: SRSF2 wt/wt); 99.9% in the assay with MARIMO (SRSF2 genotype: SRSF2 P95H/wt); 99.4% with MARIMO (SRSF2 genotype: SRSF2 wt/wt); 96.4% in the assay with MOLM14 (SRSF2 genotype: SRSF2 P95H/wt); 101% in the assay with MOLM14 (SRSF2 genotype: SRSF2 wt/wt). Moreover, the cell viability in the assay on OCI-AML2 (SRSF2 genotype: P95H/wt) was 97.8%; in the assay on OCI-AML2 (SRSF2 genotype: wt/wt) it was 99.5%.

On to `N[C@@H](Cc1c[nH]c2ccc(O)cc12)C(=O)O` [5-hydroxytryptophan (5-HTP)], for which the cell viability is 106% and 102% in the assay with K562 (SRSF2 genotype: SRSF2 P95H/wt); 94.2% in the assay on K562 (SRSF2 genotype: SRSF2 wt/wt); 99.8% in the assay on MARIMO (SRSF2 genotype: SRSF2 P95H/wt); 103% in the assay with MARIMO (SRSF2 genotype: SRSF2 wt/wt); 93.3% in the assay on MOLM14 (SRSF2 genotype: SRSF2 P95H/wt); 99.1% with MOLM14 (SRSF2 genotype: SRSF2 wt/wt). Further, the cell viability in the assay on OCI-AML2 (SRSF2 genotype: P95H/wt) was 94.5%; with OCI-AML2 (SRSF2 genotype: wt/wt), 104%.

As for `O=C1NS(=O)(=O)c2ccccc21` [Saccharin], the cell viability is 99% and 89.3% with K562 (SRSF2 genotype: SRSF2 P95H/wt); 93.9% with K562 (SRSF2 genotype: SRSF2 wt/wt); 90.5% in the assay on MARIMO (SRSF2 genotype: SRSF2 P95H/wt); 101% with MARIMO (SRSF2 genotype: SRSF2 wt/wt); 97.9% in the assay on MOLM14 (SRSF2 genotype: SRSF2 P95H/wt); 96.6% in the assay with MOLM14 (SRSF2 genotype: SRSF2 wt/wt). The cell viability was 89.5% in the assay with OCI-AML2 (SRSF2 genotype: P95H/wt) and 103% in the assay on OCI-AML2 (SRSF2 genotype: wt/wt).

As for `Cn1sc(=O)n(Cc2ccccc2)c1=O`, the cell viability with K562 (SRSF2 genotype: SRSF2 P95H/wt) was 0.36% and 9.05%; in the assay with K562 (SRSF2 genotype: SRSF2 wt/wt), 0.35%; in the assay on MARIMO (SRSF2 genotype: SRSF2 P95H/wt) it was 0.8%; with MARIMO (SRSF2 genotype: SRSF2 wt/wt) it was 0.14%; in the assay with MOLM14 (SRSF2 genotype: SRSF2 P95H/wt) it was 0.12%; in the assay on MOLM14 (SRSF2 genotype: SRSF2 wt/wt) it was 0.54%. The cell viability in the assay on OCI-AML2 (SRSF2 genotype: P95H/wt) was found to be 0.07%; in the assay with OCI-AML2 (SRSF2 genotype: wt/wt), 0.09%.

For `COc1ccc(-c2oc3cc(O)cc(O)c3c(=O)c2O)cc1` [kaempferide], the cell viability with K562 (SRSF2 genotype: SRSF2 P95H/wt) is 108% and 104%; in the assay on K562 (SRSF2 genotype: SRSF2 wt/wt), 103%; with MARIMO (SRSF2 genotype: SRSF2 P95H/wt), 105%; in the assay with MARIMO (SRSF2 genotype: SRSF2 wt/wt), 119%; in the assay with MOLM14 (SRSF2 genotype: SRSF2 P95H/wt), 74.6%; with MOLM14 (SRSF2 genotype: SRSF2 wt/wt), 98.2%. Moreover, the values for the cell viability with OCI-AML2 (SRSF2 genotype: P95H/wt) and in the assay on OCI-AML2 (SRSF2 genotype: wt/wt) were 80.7% and 82.7%, respectively.

For the compound `Oc1ccc2c(c1)OC[C@]1(O)Cc3cc(O)c(O)cc3[C@H]21` [Brazilin], the cell viability turned out to be 85.9% in the assay on K562 (SRSF2 genotype: SRSF2 wt/wt); 46.3% with MARIMO (SRSF2 genotype: SRSF2 P95H/wt); 11.3% in the assay with MARIMO (SRSF2 genotype: SRSF2 wt/wt); 40.4% with MOLM14 (SRSF2 genotype: SRSF2 P95H/wt); 45.2% in the assay on MOLM14 (SRSF2 genotype: SRSF2 wt/wt); 73.2% in the assay with OCI-AML2 (SRSF2 genotype: P95H/wt). Besides, the cell viability in the assay with OCI-AML2 (SRSF2 genotype: wt/wt) was 77.5%.

On to `CCN(CC)CC(=O)Nc1c(C)cccc1C` [Lidocaine (Alphacaine)], for which the cell viability in the assay with K562 (SRSF2 genotype: SRSF2 P95H/wt) was 113% and 102%; in the assay on K562 (SRSF2 genotype: SRSF2 wt/wt) it was 111%; in the assay on MARIMO (SRSF2 genotype: SRSF2 P95H/wt) it was 106%; in the assay on MARIMO (SRSF2 genotype: SRSF2 wt/wt) it was 108%; in the assay on MOLM14 (SRSF2 genotype: SRSF2 P95H/wt), 103%; in the assay with MOLM14 (SRSF2 genotype: SRSF2 wt/wt), 105%. In addition, the cell viability with OCI-AML2 (SRSF2 genotype: P95H/wt) is 101%; in the assay with OCI-AML2 (SRSF2 genotype: wt/wt) it was 106%.

Regarding `C[C@@H](O)[C@H]1C(=O)N2C(C(=O)OCOC(=O)C(C)(C)C)=C(SC3CN(C4=NCCS4)C3)[C@H](C)[C@H]12` [Tebipenem pivoxil (L-084)], the cell viability with K562 (SRSF2 genotype: SRSF2 P95H/wt) is 99.2% and 99.3%; with K562 (SRSF2 genotype: SRSF2 wt/wt) it was 90%; in the assay with MARIMO (SRSF2 genotype: SRSF2 P95H/wt), 90.5%; with MARIMO (SRSF2 genotype: SRSF2 wt/wt), 84.3%; with MOLM14 (SRSF2 genotype: SRSF2 P95H/wt), 88.7%; with MOLM14 (SRSF2 genotype: SRSF2 wt/wt), 95.2%. Also, the cell viability in the assay on OCI-AML2 (SRSF2 genotype: P95H/wt) is 103%; with OCI-AML2 (SRSF2 genotype: wt/wt) it was 97.2%.

Turning to `O=C(NCCN1CCOCC1)Nc1ccc(C(=O)/C=C/c2cccc(N3CCOCC3)n2)cc1`, the cell viability in the assay on K562 (SRSF2 genotype: SRSF2 wt/wt) was 15.2%; in the assay on MARIMO (SRSF2 genotype: SRSF2 P95H/wt), 21.2%; in the assay on MARIMO (SRSF2 genotype: SRSF2 wt/wt) it was 19.2%; with MOLM14 (SRSF2 genotype: SRSF2 P95H/wt) it was 1.13%; in the assay on MOLM14 (SRSF2 genotype: SRSF2 wt/wt), 1.01%; with OCI-AML2 (SRSF2 genotype: P95H/wt), 5.44%. Also, in the assay with OCI-AML2 (SRSF2 genotype: wt/wt), the cell viability stood at 16.6%.

Consider `CC(CCC(=O)NCCS(=O)(=O)O)C1CCC2C3C(O)CC4CC(O)CCC4(C)C3CCC12C` (stereo not drawn) [Taurochenodeoxycholic acid], for which the cell viability was 104% and 101% with K562 (SRSF2 genotype: SRSF2 P95H/wt); 99.3% with K562 (SRSF2 genotype: SRSF2 wt/wt); 103% in the assay on MARIMO (SRSF2 genotype: SRSF2 P95H/wt); 108% in the assay on MARIMO (SRSF2 genotype: SRSF2 wt/wt); 104% in the assay with MOLM14 (SRSF2 genotype: SRSF2 P95H/wt); 104% in the assay on MOLM14 (SRSF2 genotype: SRSF2 wt/wt). For the same compound, the cell viability is 109% in the assay with OCI-AML2 (SRSF2 genotype: P95H/wt) and 97.8% in the assay with OCI-AML2 (SRSF2 genotype: wt/wt).

In general, cell viability refers to a read-out of living cells in per cent, often relative to untreated cells.
